Bioassay records: PubChem BioAssay, several laboratories
Sampled rows, rich in hits. Any-hit rate of the full collection: about 12%.
Cav3 T inh – Cav3.2 calcium influx blockers – cell-based, Fluo-4 calcium fluorescence, FDSS, MLSMR library, primary screen; Voltage-dependent T-type calcium channel subunit alpha-1H (Homo sapiens), O95180; Cav3.2-expressing cells; active compounds read low; B-score at 10 µM; 4% of 100,000 active; AID 449739, 2010;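 active = single-dose well whose peak fluorescence ratio is a statistical outlier from its plate by either plate-standardised score or position-corrected B-score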
PostGolgi yeast – phenotypic screen on post-Golgi transport, primary screen. 0.9% of 98,000 active. post-Golgi transport phenotypic cell assay. inhibition, % at 10 µM;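 also: yeast cells grown in 1536-well plates; yeast grown about 18 h at 30C before absorbance read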
PostGolgi ctrl – growth inhibition of yeast control strain, primary screen, counter-screen for post-Golgi transport modulator project; efflux-deficient yeast background strain, growth absorbance A615, 16 h; inhibition, % at 10 µM; 5% of 98,000 active
D1 mod – D1 CRE-luciferase signal change, two-sided – cell-based, HEK293 D1, dopamine EC30, D1 allosteric modulator project, primary screen. dopamine EC30 potentiation; actives deviate in either direction. B-score at 10 µM. 5.9% of 58,000 active;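 active = luminescence count or its row- and column-corrected plate score outside the 99.7% band of the plate's sample wells, on either side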
Target sequence (P21728 whole entry, looked up): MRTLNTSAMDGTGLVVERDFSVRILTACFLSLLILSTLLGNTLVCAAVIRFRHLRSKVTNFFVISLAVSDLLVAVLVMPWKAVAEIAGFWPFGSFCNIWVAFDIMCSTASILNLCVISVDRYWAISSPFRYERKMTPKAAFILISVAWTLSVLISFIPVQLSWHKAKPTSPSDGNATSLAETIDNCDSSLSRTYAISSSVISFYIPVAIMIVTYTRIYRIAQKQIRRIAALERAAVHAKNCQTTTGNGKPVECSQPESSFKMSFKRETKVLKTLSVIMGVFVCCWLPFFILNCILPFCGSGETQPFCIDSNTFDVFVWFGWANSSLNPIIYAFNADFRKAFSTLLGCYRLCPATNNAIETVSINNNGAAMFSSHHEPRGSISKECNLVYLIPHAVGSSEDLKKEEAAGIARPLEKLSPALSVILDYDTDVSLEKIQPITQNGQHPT
DAT uptake mod – changed hDAT dopamine uptake under cocaine IC80, either direction, primary screen, cocaine antagonist project, cell-based, LLC-PK1 hDAT, [14C]-dopamine uptake, MLSMR; B-score at 10 µM; AID 449768, 2010; Sodium-dependent dopamine transporter (Homo sapiens), Q01959; LLC-PK1 hDAT cells, [14C]-dopamine uptake with cocaine IC80; actives deviate in either direction; 1.3% of 110,000 active;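 active = Z score or B-score, a plate-position-corrected score, falls beyond the plate's 99.7% confidence bounds, in either direction; inactive = both scores lie inside the 99.7% bounds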;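 also: scored against the spread of the other compound wells on the same plate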
PLAP act – PLAP enzyme activators, biochemical, luminescence, HTS; Alkaline phosphatase, placental type (Homo sapiens), P05187; purified PLAP enzyme, luminescent substrate read-out; active compounds read high; activation fold at 20 µM; 1.2% of 96,000 active; AID 696, 2007; in the data active = activation fold above about 2
* = called active by the depositor; / = no result given; ! = not confirmed by another sample. Rule as the data show it, unless noted: active = inhibition above about 30%; inactive = the rest.

SMILES | Cav3 T inh | PostGolgi yeast | PostGolgi ctrl | D1 mod | DAT uptake mod | PLAP act
CC(C)=CC(=O)Nc1ccc(Br)cc1 | -0.61 | 2 | 2 | -1.9 | 0.69 | 0.9
CCC1CCCCN1S(=O)(=O)c1ccc(C(=O)Nc2nnc(-c3ccccc3Cl)o2)cc1 (stereo not drawn) | -7.9* | 3 | 24 | -1.5 | 0.36 | /
Cc1cc(S(=O)(=O)Nc2nc(CN3CCOCC3)nc3sc4c(c23)CCCC4)ccc1F | / | 3 | 11 | / | / | 1.6
Cc1ccc(-n2c(SCC(N)=O)nnc2-c2ccc(S(=O)(=O)N3CCCCC3)cc2)c(C)c1 | 1.3 | 4 | 10 | / | -0.42 | 1.4
O/N=C1\CCc2cc(Cl)ccc21 | 2.4* | 11 | 10 | / | -0.022 | 0.8
Cc1onc(-c2c(F)cccc2Cl)c1C(=O)Nc1sc2c(c1C(N)=O)CCC2 | -2.6 | -13 | 33* | / | 1.9 | 0.9
Cc1[nH]nc2c1C1(CCC3(CC1)OCCO3)C(C#N)=C(N)O2 | -0.093 | -3 | 1 | -0.26 | -0.91 | 0.9
O=C(NCc1ccco1)C(Cc1ccccc1)N1C(=O)C2C3C=CC(C3)C2C1=O (stereo not drawn) | -0.0032 | 2 | 8 | -1.2 | 0.6 | 1.7
CCOc1ccc2[nH]c(=S)[nH]c2c1 | 1.4 | -11 | 2 | / | -0.088 | 1.8
CC1(C)CC[C@]2(CO)[C@@H](O)C[C@]3(C)C(=CCC4[C@@]5(C)CC[C@H](O)C(C)(C)C5CC[C@]43C)[C@@H]2C1 (stereo partly drawn) | 1.7 | / | / | / | 0.36 | /
O=C(CN(C1CCCCC1)S(=O)(=O)c1ccc(F)cc1)Nc1ccc2c(c1)OCO2 | -5.6* | / | / | / | -0.21 | /
O=C(CSCc1ccc(Br)cc1)Nc1ccc(S(=O)(=O)N2CCOCC2)cc1 | -2.9 | 1 | 19 | / | -1.6 | 0.8
O=c1[nH]c2cc3c(cc2cc1CN(Cc1nnnn1CC1CCCO1)C1CCCC1)OCO3 (stereo not drawn) | / | 4 | 2 | -3.3* | / | 1.1
COC(=O)c1ccc(NC(=O)c2ccc(CN3CCOCC3)cc2)cc1 | 1.4 | 25 | 19 | -1.2 | -0.0021 | 0.8
O=C(CN1C(=O)c2ccccc2S1(=O)=O)NCCSC1CCCCC1 | / | -3 | 0 | -0.28 | 0.74 | 0.9
CC(C)(C)OC(=O)N[C@@H](Cc1ccccc1)c1nnc(S(=O)(=O)Cc2ccccc2)o1 | 1.8 | 17 | 10 | -0.5 | -0.0094 | 1.1
CCSc1nnc(NC(=O)c2cc(C)nc3ccccc23)s1 | 1.6 | -7 | 39* | / | -0.46 | 1
Cc1cccc2c1NC(C)CC2C (stereo not drawn) | 0.97 | 2 | 16 | / | -0.77 | 1.1
O=C(c1cc(-c2cccs2)on1)N1CCN(c2ccccc2)CC1 | / | 5 | 14 | -0.056 | / | 0.9
CCC(C)[C@@H](NC(=O)OC(C)(C)C)c1nnc(S(=O)(=O)Cc2cccc(C)c2)o1 (stereo partly drawn) | 2.8 | 15 | 52* | / | -1 | 1.4
O=C(CN1C(=O)C2(OCCO2)c2ccccc21)c1ccc(Br)cc1 | -5.5* | -4 | 8 | 0.48 | 0.64 | 1.1
O=C(NC1CCCCC1)C(c1cccs1)N(C(=O)Cc1c[nH]c2ccccc12)c1ccc(F)cc1 (stereo not drawn) | -2.8 | -6 | 48* | / | 0.4 | 1
Cc1ccccc1CS(=O)(=O)CCC(=O)NCCCN1CCN(c2ccccc2F)CC1 | 0.29 | 5 | 5 | -3.1 | -0.76 | 1.2
C/C(=N\NC(=O)c1ccccc1O)c1c(O)cc(C)oc1=O | -0.048 | -1 | -4 | / | -0.73 | 1
Cc1n[nH]c(C)c1Sc1ccccc1N=Cc1cc(Cl)cc([N+](=O)[O-])c1O | -6.9* | -2 | 16 | / | -0.57 | 1
SMILES | Cav3 T inh | PostGolgi yeast | PostGolgi ctrl | D1 mod | DAT uptake mod | PLAP act
O=C(NNC(=O)C1CCCO1)c1ccc(Cl)cc1 (stereo not drawn) | 2 | -19 | 3 | / | -1.1 | 2.2*
COc1cc(CNc2ncn[nH]2)cc(Br)c1OC | 0.097 | -28 | 7 | 0.15 | 0.46 | 2.5*
O=C(Nc1ccc2nsnc2c1)c1ccc2c(c1)OCO2 | 0.0057 | 13 | -1 | -4* | 0.01 | 0.8
CCN(CC)c1ccc(/C=c2/sc3nnc(-c4ccccc4C)n3c2=O)cc1 | -2.9 | -5 | 2 | / | 0.23 | 0.9
COc1ccc(S(=O)(=O)Nc2ccc(S(=O)(=O)N3CCCCC3)cc2)cc1 | -6.6* | 0 | 8 | -0.25 | 1.2 | 1.2
CC(=O)Nc1ccccc1Nc1nc(NCCO)nc(N2CCCC2)n1 | 0.74 | / | / | / | -0.016 | /
O=C(CSc1cccc(C(F)(F)F)c1)NC(=O)NCc1ccco1 | -5.3* | 10 | 21 | / | -0.47 | 0.8
Cc1ccccc1N(CC(=O)N/N=C/c1ccc(F)cc1)C(=O)c1ccccc1 | -5.6* | 8 | 16 | / | 1.3 | 1.7
Cc1cccc(N2CCN(C(=O)CCCSc3nc4ccccc4[nH]3)CC2)c1C | -5.5* | 10 | 39* | / | 1.9 | 1.5
N#CC(C(=O)NCCc1ccccc1)c1nc2ccccc2nc1N1CCOCC1 (stereo not drawn) | 0.67 | 15 | 23 | 0.25 | 0.33 | 1.3
Cc1ccc(C(=O)NNC(=O)CSc2nnc(-c3ccncc3)n2C)cc1 | -0.79 | -16 | -5 | / | -1.5 | 1.9
O=c1c2cc(Br)ccc2nc(-c2cccc(C(F)(F)F)c2)n1O | -7.9* | 3 | 7 | / | -2 | 1
COC(=O)CN1C(=O)Nc2ccc(Br)cc2C1c1ccccc1Cl (stereo not drawn) | -3.5 | -9 | 33* | / | 0.72 | 1.6
O=C(Nc1ncccc1O)c1cccc(S(=O)(=O)N2CCc3ccccc32)c1 | -1.6 | -5 | 34* | 0.052 | 0.98 | 2.5*
COc1ccccc1NC(=O)CN1CCC(C(=O)c2ccc(F)cc2)CC1 | -1.7 | -5 | 32* | / | / | 1.2
CC1=C(C(=O)OC2CCCCC2)C(c2ccco2)C2=C(CC(C)(C)CC2=O)N1 (stereo not drawn) | -2.6 | 19 | 41* | -2 | 0.0025 | 1
c1ccc(Cc2nnc(N3CCOCC3)c3ccccc23)cc1 | -0.17 | 1 | 45* | / | 0.99 | 0.9
CCOC(=O)CNC(=O)c1ccccc1Br | 0.027 | -2 | 5 | -1 | -0.89 | 1.3
CC(=O)NCCOc1cccc2cccnc12 | 0.92 | -8 | 16 | / | -0.37 | 0.8
CCN(CC)S(=O)(=O)c1cccc(C(=O)Nc2cccc(C)c2)c1 | -4.8 | -10 | 12 | / | 1.3 | 0.8
COC(=O)C(NNc1ccccc1C)(NC(=O)c1ccc(F)cc1)C(F)(F)F (stereo not drawn) | -4.9* | 14 | 7 | / | 0.24 | 0.9
